# High-throughput results (PubChem)
# Cycloheximide cs – counter-screen hit for Shiga toxin inhibitors, cycloheximide | max response, % | 300,000 tested, 12% active | cell reporter, cycloheximide protein synthesis inhibition counterscreen; in the data active = max response mostly above about 13%, no sharp cut-off; inactive = mostly below about 14%; also: read at 38.3 µM for the half of the compounds with a filed dose; 0% is about no effect
# Pf growth 48h – P. falciparum growth inhibition at 48 hours (one generation) | P. falciparum luciferase growth in erythrocytes, 48 h | Potency, µM (top dose mostly 28.7 µM), without a hit: at the top dose activity change, negative = inhibition, hits mostly inhibitors | 310,000 tested, 5.9% active | AID 504832; also: potency is read from the fitted curve at half-maximal effect; % is scaled to controls: 0 for no effect and ±100 for the full control effect
#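 Luciferase-expressing P. falciparum in infected erythrocytes (2% hematocrit, 0.1% parasitemia final) in RPMI 1640/0.5% Albumax were exposed to compound for 48 hours at 37 C, 5% CO2; growth read as luminescence.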
# Pf growth 96h – P. falciparum growth inhibition at 96 hour, primary screen for plastid delayed-death inhibitors; P. falciparum luciferase reporter growth, 96 h; AID 504834; 320,000 tested, 6.9% active; Potency, µM (highest dose often 28.7 µM), for the others: at the top dose activity change, negative = inhibition, most hits filed as inhibitors; also: potency is read from the fitted curve at half-maximal effect; % is scaled to controls: 0 for no effect and ±100 for the full control effect
#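 Parasite growth measured via integrated firefly luciferase reporter in P. falciparum. Infected erythrocytes at 2% hematocrit, 0.05% parasitemia final were treated 96 hours at 37 C under 5% CO2, and luminescence was read.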
# Shiga inhibitor – Shiga toxin inhibition | Vero cells, Shiga toxin protein synthesis inhibition reporter | 290,000 tested, 9.2% active | AID 2315 | inhibition, % at 38.7 µM; in the data active = inhibition mostly above about 28%, no sharp cut-off; inactive = mostly below about 43%; also: 0% is about no effect
# The depositor's hits bear a star; i = inactive; u = inconclusive; x = no result shown; ! = a repeat was not active; [ ] = dose if it differs, or a comment. Shown are actives, neighbours in structure and some others; about 21% of the full set was active somewhere. Unless noted, calls follow the shape of the dose curve; as a rule, active = well fitted inhibition curve with a large enough effect; inconclusive = small, poorly fitted or top-dose-only effect, or another doubt; inactive = no such curve, though single readings can be large or run the other way.
SMILES,Cycloheximide cs,Pf growth 48h,Pf growth 96h,Shiga inhibitor
CCC(=O)O[C@@]1(C(=O)CCl)C(C)CC2C3CCC4=CC(=O)C=C[C@@]4(C)[C@]3(F)C(O)C[C@]21C (some centres not stated),x,6.75µM*,3.38µM*,x
CC(C)(C)NC(=O)CN(C(=O)CCC(=O)Nc1nccs1)c1ccc2c(c1)OCCO2,-2.5,-15.5%,-21.8%,1.5
CCOc1ccc2nc(NC(=O)C3CCN(C(=O)c4ccco4)CC3)sc2c1,26.6*,-13.0%,72.7%,74.0*
O=[N+]([O-])c1ccccc1S(=O)(=O)Nc1ccc2c(c1)OCCO2,6.9,27.2%,2.1%,-4.1
Cc1c(N=Nc2c(-c3ccc([N+](=O)[O-])cc3)[nH]n(C(N)=S)c2=O)cccc1[N+](=O)[O-],9.6,1.6%,u,-9.1
CC1Cc2cc(S(=O)(=O)N3CCC(C(N)=O)CC3)ccc2N1C(=O)C1CC1 (configuration not stated),11.4,0.0%,11.7µM*,0.9
COc1ccc(OC)c(NC(=O)c2nnn(CCc3ccccc3)c2N)c1,-7.5,x,-2.9%,-5.3
COc1cc(OC)c2ccc(=O)oc2c1C(CCN1CCCC1)c1ccc2c(c1)OCO2 (configuration not stated),-7.2,u,u,-11.6
CC(Oc1ccc(Cl)cc1)C(=O)N(C)CC(=O)Nc1ccc(N2CCOCC2)cc1 (configuration not stated),0.9,-13.9%,-19.0%,-1.1
CC1CCCN(c2ccc(C(=O)NCC3CCCO3)cn2)C1 (configuration not stated),24.8*,52.5%,-5.0%,52.1
Cc1cccc(NC(=O)Nc2ccc(F)cc2)n1,17.1,62.0%,67.2%,63.0*
CC(C)C[C@H](NC(=O)c1nc[nH]c1C(=O)N1CCN(C(=O)OC(C)(C)C)CC1)C(=O)OC(C)(C)C,0.7,u,u,-1.2
O=C1N=c2ccccc2=C1c1sc(NS(=O)(=O)c2ccccc2)nc1O,12.0,30.6%,20.2%,-4.2
N#Cc1c(-c2ccccc2)ccnc1Oc1ccccc1,24.1*,42.4%,18.1%,58.6*
S=C(NNC(=S)Nc1ccccc1)Nc1ccccc1,41.5*,45.2%,73.0%,56.1*
O=C(COc1ccc(Cl)cc1)N1CCCCC1,34.4*,24.5%,x,52.0*
CC(=O)N1c2ccc(S(=O)(=O)N3CCC(C(=O)NC4CCC(C)CC4)CC3)cc2CC1C (configuration not stated),17.0,u,5.22µM*,-4.0
COc1cccc(CNC(=S)Nc2cc(OC)ccc2OC)c1,1.0,2.7%,14.0%,6.6
CCOc1cccc2sc(N3CCN(C(=O)c4ccc5ncsc5c4)CC3)nc12,x,u,11.7µM*,x
CCOC(=O)C1CCCN(C(=O)c2cc(Cl)ccc2NC(=O)C2=C(C)OCCS2)C1 (configuration not stated),-1.6,13.1µM*,0.9%,26.7
CC1=C(C(=O)OCc2ccccc2)C(c2ccc(C)o2)C2=C(CCCC2=O)N1 (configuration not stated),-2.3,11.7µM*,85.3%,-6.1
Nc1nc(SCC(=O)N2CCCCC2)[nH]c(=O)c1NC(=O)c1ccccc1F,-3.1,3.1%,u,-10.4
CC1CCc2c(sc3nc(C(C)(C)C)nc(N4CCN(C(=O)CCl)CC4)c23)C1 (configuration not stated),19.8*,-56.2%,6.57µM*,46.2*
COc1ccc(C)cc1NC(=O)CCNS(=O)(=O)c1cccc2nonc12,2.8,0.0%,21.1%,-18.6
Cc1c(C#N)c(SCC(N)=O)nc2c1CCCC2,-6.9,7.6%,9.28µM*,-15.5
SMILES,Cycloheximide cs,Pf growth 48h,Pf growth 96h,Shiga inhibitor
COc1ccc(-c2cc(C(=O)N3CCCCCC3)c3cc(C)ccc3n2)cc1,2.2,u,13.1µM*,-4.6
C[C@@H]1C(=O)O[C@H]2C[C@@]34[C@H]5C[C@@H](C(C)(C)C)[C@]36[C@H](OC(=O)[C@H]6O)O[C@]4(C(=O)O5)[C@]21O,-4.2,x,x,-8.6
COC(=O)C(CCSC)NC(=O)c1cc2c(n(-c3ccccc3)c1=O)CCCC2=O (configuration not stated),16.3*,-10.0%,15.8%,37.6
COc1ccccc1CCN1C(=S)NC(C)(C)CC1(C)O (configuration not stated),-4.7,u,9.28µM*,-11.9
Cc1ccc2cc3cc(C(=O)NCc4ccco4)oc3nc2c1,23.1*,2.94µM*,u,32.4*
O=C(/C=C/c1cccc([N+](=O)[O-])c1)NCCSCc1ccccc1Cl,-0.6,-0.4%,2.94µM*,0.8
COc1ccc(C(=O)NCc2ccccc2OC)cc1,9.2,u,5.22µM*,9.9
COc1ccc(CNC(=O)CN2CCN(S(=O)(=O)c3cc(Br)ccc3Br)CC2)cc1OC,x,10.4µM*,u,x
C/C(=N\NC(=O)c1ccc(Cl)cc1)c1cccs1,18.7*,199.7%,87.3%,57.2*
CN(C)c1ccc(-c2cccc(C3CC=CC4C3C(=O)N(Cc3ccccc3)C4c3ccc(C(F)(F)F)cc3)c2)cc1 (configuration not stated),14.1*!,u,u,50.2
O=C(OCc1ccc(Cl)cc1)c1ccccc1C(=O)c1ccccc1,21.4*,28.6%,7.7%,60.2
Cc1ccc(Cn2nnc3c(=O)[nH]c(C4CCN(C(=O)Cc5cccs5)CC4)nc32)cc1,-5.3,-49.9%,u,-31.0
Cc1nn(C)c(C)c1CCC(=O)N1CCCC(N2CCN(c3ccc(F)cc3)CC2)C1 (configuration not stated),6.3,u,41.8%,24.1
O=C(NC(=S)Nc1ccc(Cl)cn1)C12CC3CC(CC(C3)C1)C2,14.9*,57.6%,u,45.6
Cc1cccc(N2CCN(C(=O)n3ccnc3)CC2)c1C,-0.9,u,11.7µM*,18.7
CCOC(=O)c1ccc(NC(=O)c2nc[nH]c2C(=O)N[C@@H](CC(C)C)C(=O)OC(C)(C)C)cc1,-3.4,7.38µM*,9.28µM*,-1.9
CC(C)(C)NC(=O)[C@H]1CN(Cc2cccnc2)CCN1C[C@@H](O)C[C@@H](Cc1ccccc1)C(=O)N[C@H]1c2ccccc2C[C@H]1O,-4.3,10.7µM*,-17.1%,-9.5
CC[N+](CC)(CC)CCC(O)(c1ccccc1)C1CCCCC1 (configuration not stated),x,6.57µM*,10.4µM*,x
O=C(C[n+]1ccccc1)N/N=C/c1ccccc1C(F)(F)F,-2.5,4.2%,u,-8.0
O=C(Nc1nc2c(Br)cc(Br)cc2c(=O)s1)c1ccco1,-0.8,4.9%,15.8%,-1.7
O=C(CN1CCCC1)Nc1ccc(NC(=O)Nc2ccccc2Cl)cc1,24.5*,0.0%,u,50.3
Cc1cc(C)c(NC(=O)CN(C2CCCCC2)C2CCCCC2)c(C)c1,-5.7,u,x,-25.8
COC(=O)c1ccc(CSCC(=O)Nc2ccccc2)cc1,-2.4,57.9%,u,-1.5
Cc1ccc(SCCC(=O)NC(C)C)cc1,18.9,12.9%,2.4%,24.7
CSc1ccccc1OCc1cc(C(=O)N2CCCC(C)C2)no1 (configuration not stated),26.8*,61.1%,0.3%,89.4*
C=CCNCCOc1ccc(C)cc1[N+](=O)[O-],3.0,1.3%,-37.6%,7.5
COc1ccc(N=c2oc3c(OC)cccc3cc2C(=O)NCc2ccco2)c(OC)c1,23.2*,12.0%,-8.5%,60.1
N#Cc1ccc(S(=O)(=O)N2CCCN(c3nc4ccc(Cl)cc4s3)CC2)cc1,1.9,u,u,33.8
O=CC1=C(c2ccccc2)Oc2ccccc2O1,38.3*,2.0%,u,93.7*
